# Activity calls are given as the source filed them. Unless noted, no rule for the calls is given here.
# Columns and labels:
# [1] = test system: Wnt5a (protein binding on small-molecule microarray); assay: Wnt5a binders on small-molecule microarray, primary screen, biophysical, 635/667 nm fluorescence (AID 1142); settings: 635 nm fluorescence, higher = more signal;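 also: fluorescence read at 667 nm with signal to noise per printed feature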
# [2] = cell viability in Huh7 cells, primary screen, cytotoxicity control for HCV replication inhibitor project, CellTiter-Glo luminescence, basal, 48 h (AID 1143); settings: Huh7 HCV replicon, higher = more signal, called active from +8 up or from −8 down;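 also: Huh7 hepatoma cells carrying a hepatitis C replication reporter with no stimulus; test concentration not given here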
# [3] = P. aeruginosa biofilm formation inhibitors, primary screen, PAO1 strain, BacTiter-Glo luminescence, LB-PBS (AID 1144); settings: 12 h, higher = more signal
# [4] = CREB reporter modulators without forskolin, primary screen, cell-based, PC12, CRE-LacZ reporter, unstimulated (AID 1145); settings: no forskolin, luminescence, 4.5 h, higher = more signal, called active from +8 up or from −8 down
# [5] = CREB reporter modulators under forskolin, primary screen, cell-based, PC12, CRE-LacZ reporter, forskolin-stimulated (AID 1146); settings: luminescence, 4.5 h, higher = more signal, called active from +8 up or from −8 down;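 also: PC12 cells with 6xCRE LacZ reporter stimulated by forskolin 10 µM; beta-galactosidase reporter signal reflecting CREB driven transcription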
# [6] = molecular target: Streptavidin (Streptomyces avidinii) (UniProt P22629); assay: streptavidin binders on small-molecule microarray, primary screen, artefact control for SMM compound annotation, biophysical, 635/667 nm fluorescence (AID 1147); settings: streptavidin binding, higher = more signal;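 also: signal reflects streptavidin binding to arrayed compounds as a control protein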
# Sequence of Streptavidin (Streptomyces avidinii) (P22629 whole entry, looked up): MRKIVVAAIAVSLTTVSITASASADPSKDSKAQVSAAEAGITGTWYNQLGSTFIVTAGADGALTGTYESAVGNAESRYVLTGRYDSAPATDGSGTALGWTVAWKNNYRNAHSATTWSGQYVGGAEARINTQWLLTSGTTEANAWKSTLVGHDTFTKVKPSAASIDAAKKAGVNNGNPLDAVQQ
# [7] = small-molecule binders of probe aInhba, primary screen, biochemical, small-molecule microarray, 635/667 nm fluorescence (AID 1148); settings: higher = more signal;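 also: score merges 667nm spot fluorescence with signal-to-noise for antibody binding to printed compounds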
# Torsin-1A (Homo sapiens) [8] = molecular target: Torsin-1A (Homo sapiens) (UniProt O14656); assay: torsin A binders from cell lysate, primary screen, small-molecule microarray, wild-type, 635/667 nm (AID 1149); settings: COS7 hTOR1A-WT lysate, 635 nm fluorescence, higher = more signal
# Sequence of Torsin-1A (Homo sapiens) (O14656 whole entry, looked up): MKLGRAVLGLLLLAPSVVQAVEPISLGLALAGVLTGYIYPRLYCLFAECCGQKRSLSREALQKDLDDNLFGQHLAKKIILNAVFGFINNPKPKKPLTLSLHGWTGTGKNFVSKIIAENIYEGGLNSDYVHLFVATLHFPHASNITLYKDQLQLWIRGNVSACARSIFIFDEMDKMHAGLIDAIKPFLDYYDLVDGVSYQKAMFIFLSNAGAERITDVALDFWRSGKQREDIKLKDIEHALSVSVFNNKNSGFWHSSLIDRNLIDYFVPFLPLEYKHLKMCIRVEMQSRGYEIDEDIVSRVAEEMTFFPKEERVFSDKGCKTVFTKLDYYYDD
# Torsin-1A (Homo sapiens) [9] = molecular target: Torsin-1A (Homo sapiens) (UniProt O14656); assay: small-molecule binders of mutant TOR1A in lysate, primary screen, cell lysate, small-molecule microarray, COS7 lysate, 635/667 nm fluorescence (AID 1150); settings: COS7 hTOR1A mutant lysate, 635 nm fluorescence, higher = more signal;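 also: score pools 667 nm emission and signal to noise measuring lysate protein binding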
# [10] = test system: Sonic hedgehog protein (Shh); assay: small-molecule binders of Shh protein, primary screen, biochemical, small-molecule microarray, 635/667 nm fluorescence (AID 1151); settings: small-molecule microarray binding, 635 nm fluorescence; higher = more signal;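 also: Shh protein binding to compounds spotted on small-molecule microarray slides; score combines spot fluorescence intensity with signal-to-noise across triplicate slides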
# [11] = E. coli DRC41 culture turbidity changes, primary screen, E. coli filamentation inducer project, strain DRC41, OD650, 48 h (AID 1152);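 also: E. coli MC1000 strain DRC41 lacking acrAB efflux pump and sulA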; settings: E. coli DRC41 (acrAB sulA), higher = more signal, called active from +8 up or from −8 down
# [12] = small-molecule binders of probe aLefty1, primary screen, biochemical, small-molecule microarray, 635/667 nm fluorescence (AID 1153); settings: higher = more signal;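 also: score merges spot fluorescence with signal-to-noise ratio from the scanned slide images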
# [13] = PSAC antagonists in infected red cells, primary screen, cell-based, P. falciparum Indochina, OD700, 1 h (AID 1154); settings: P. falciparum Indochina infected RBC osmotic lysis, higher = more signal, called active from +8 up or from −8 down
# [14] = PSAC antagonists in infected red cells, primary screen, cell-based, P. falciparum Indochina, OD700, 2 h (AID 1155);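 also: lysis reports solute entry through the parasite surface anion channel PSAC; channel blockers reduce lysis of infected cells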; settings: P. falciparum Indochina infected erythrocytes, osmotic lysis OD700; higher = more signal, called active from +8 up or from −8 down
# [15] = osmotic lysis modulators in infected erythrocytes, primary screen, PSAC antagonist project, cell-based, P. falciparum Indochina, OD700, 3 h (AID 1156); settings: higher = more signal, called active from +8 up or from −8 down
# [16] = PSAC antagonists in infected red cells, primary screen, cell-based, P. falciparum Indochina, OD700, 18 h (AID 1157); settings: P. falciparum Indochina infected erythrocytes, osmotic lysis OD700, 18 h; higher = more signal, called active from +8 up or from −8 down
# [17] = modulators of S6 phosphorylation in cells, primary screen, cell-based, A549, cytoblot, luminescence, serum-stimulated (AID 1158); settings: A549 phospho-S6 cytoblot, 5 h, higher = more signal;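 also: serum-stimulated A549 lung adenocarcinoma cells; signal is phosphorylated S6 detected by cytoblot immunostaining with HRP secondary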
# [18] = molecular target: NADPH oxidase 2 (Homo sapiens) (UniProt P04839); assay: NOX2-dependent H2O2 signal modulators, primary screen, NOX inhibitor project, cell-based, HEK293-NOX2, PMA-stimulated, Amplex Red fluorescence (AID 1159); settings: 45 min, higher = more signal, called active from +8 up or from −8 down; also: test concentration not given here
# Sequence of NADPH oxidase 2 (Homo sapiens) (P04839 whole entry, looked up): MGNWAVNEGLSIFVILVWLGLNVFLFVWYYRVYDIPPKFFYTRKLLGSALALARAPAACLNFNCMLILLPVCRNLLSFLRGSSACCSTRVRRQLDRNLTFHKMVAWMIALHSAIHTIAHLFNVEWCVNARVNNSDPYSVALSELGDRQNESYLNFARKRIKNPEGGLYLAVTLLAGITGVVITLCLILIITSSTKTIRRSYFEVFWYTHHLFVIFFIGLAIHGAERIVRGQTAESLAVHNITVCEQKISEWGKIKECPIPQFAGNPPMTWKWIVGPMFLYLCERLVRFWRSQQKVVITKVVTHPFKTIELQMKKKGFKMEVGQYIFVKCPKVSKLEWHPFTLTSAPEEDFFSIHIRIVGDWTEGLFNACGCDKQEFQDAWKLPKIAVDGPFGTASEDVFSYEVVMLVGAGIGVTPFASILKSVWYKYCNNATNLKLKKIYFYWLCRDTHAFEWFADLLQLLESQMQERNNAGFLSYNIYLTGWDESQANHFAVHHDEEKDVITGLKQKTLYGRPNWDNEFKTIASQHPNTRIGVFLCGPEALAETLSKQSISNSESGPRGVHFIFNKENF
# [19] = molecular target: NADPH oxidase 4 (Homo sapiens) (UniProt Q9NPH5); assay: NOX4-dependent H2O2 signal modulators, primary screen, NOX inhibitor project, cell-based, HEK293-NOX4, tetracycline-induced, Amplex Red fluorescence (AID 1160); settings: 45 min, higher = more signal, called active from +8 up or from −8 down
# Sequence of NADPH oxidase 4 (Homo sapiens) (Q9NPH5 whole entry, looked up): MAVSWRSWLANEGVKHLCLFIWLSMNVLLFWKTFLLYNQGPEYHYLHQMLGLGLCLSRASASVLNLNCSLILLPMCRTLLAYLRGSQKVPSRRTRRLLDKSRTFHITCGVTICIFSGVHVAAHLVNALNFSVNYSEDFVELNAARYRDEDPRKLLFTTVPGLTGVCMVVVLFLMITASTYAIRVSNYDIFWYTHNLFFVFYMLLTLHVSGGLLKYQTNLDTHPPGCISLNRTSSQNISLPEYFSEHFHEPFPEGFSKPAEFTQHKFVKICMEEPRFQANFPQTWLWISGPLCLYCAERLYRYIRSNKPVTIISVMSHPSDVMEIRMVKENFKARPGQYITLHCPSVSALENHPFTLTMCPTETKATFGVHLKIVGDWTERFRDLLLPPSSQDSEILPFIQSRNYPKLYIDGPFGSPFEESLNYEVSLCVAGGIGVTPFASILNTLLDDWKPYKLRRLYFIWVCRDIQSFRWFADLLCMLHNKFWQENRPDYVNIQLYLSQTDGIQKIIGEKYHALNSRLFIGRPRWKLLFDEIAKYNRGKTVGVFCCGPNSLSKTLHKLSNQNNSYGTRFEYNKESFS
# [20] = molecular target: NADPH oxidase 5 (Homo sapiens) (UniProt Q96PH1); assay: NOX5-dependent H2O2 signal modulators, primary screen, NOX inhibitor project, cell-based, HEK293-NOX5, Amplex Red fluorescence (AID 1161); settings: HEK293-NOX5, ionomycin, 45 min, higher = more signal
# Sequence of NADPH oxidase 5 (Homo sapiens) (Q96PH1 whole entry, looked up): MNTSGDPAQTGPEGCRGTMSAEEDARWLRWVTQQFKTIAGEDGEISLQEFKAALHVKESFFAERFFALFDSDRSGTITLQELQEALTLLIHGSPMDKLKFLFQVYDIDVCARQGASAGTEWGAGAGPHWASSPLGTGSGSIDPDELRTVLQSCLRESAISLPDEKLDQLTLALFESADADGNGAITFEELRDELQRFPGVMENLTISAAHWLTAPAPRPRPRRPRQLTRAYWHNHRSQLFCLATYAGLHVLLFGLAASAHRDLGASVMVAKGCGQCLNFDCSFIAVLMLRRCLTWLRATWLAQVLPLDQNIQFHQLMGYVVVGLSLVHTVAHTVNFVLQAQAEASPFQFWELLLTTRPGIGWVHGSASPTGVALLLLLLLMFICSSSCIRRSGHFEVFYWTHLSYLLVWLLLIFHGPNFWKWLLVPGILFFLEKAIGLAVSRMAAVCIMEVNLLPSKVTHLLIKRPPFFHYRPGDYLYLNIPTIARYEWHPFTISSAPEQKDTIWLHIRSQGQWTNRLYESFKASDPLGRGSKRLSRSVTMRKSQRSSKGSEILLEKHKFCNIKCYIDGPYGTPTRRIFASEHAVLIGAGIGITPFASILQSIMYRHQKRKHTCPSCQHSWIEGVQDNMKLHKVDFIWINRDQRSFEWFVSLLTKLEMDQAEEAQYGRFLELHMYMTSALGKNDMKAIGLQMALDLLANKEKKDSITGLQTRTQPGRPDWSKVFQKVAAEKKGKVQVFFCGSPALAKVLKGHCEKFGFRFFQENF
SMILES,composite z-score [1],z-score [2],z-score [3],z-score [4],z-score [5],composite z-score [6],composite z-score [7],composite z-score (Torsin-1A (Homo sapiens) [8]),composite z-score (Torsin-1A (Homo sapiens) [9]),composite z-score [10],z-score [11],composite z-score [12],z-score [13],z-score [14],z-score [15],z-score [16],z-score [17],z-score [18],z-score [19],z-score [20]
[N-]=[N+]=NCc1ccccc1C[C@]1(C(=O)NCC(O)CO)N=C(c2ccc(OCCCO)cc2)O[C@H]1c1ccccc1 (stereo not given in full),0.185,-3.58 (inactive),0.55 (inactive),1.87 (inactive),-0.621 (inactive),0.236,0.109,0.381,0.777,-1.52,0.243 (inactive),0.33,13.1 (active),0.998 (inactive),-0.593 (inactive),0.865 (inactive),-0.0127,2.49 (inactive),0.717 (inactive),-0.632
NC(=O)[C@@H]1[C@H]2C(=O)O[C@H](c3ccccc3)[C@H](c3ccccc3)N2[C@H](c2ccc(O)cc2)[C@@]12C(=O)Nc1ccc(C#CC3(O)CCCCCC3)cc12,-0.277,-0.0907 (inactive),-0.269 (inactive),0.568 (inactive),-0.301 (inactive),-1.08,-0.148,0.398,1.1,-0.323,-0.723 (inactive),-0.0544,2.28 (inactive),0.912 (inactive),0.904 (inactive),0.812 (inactive),-0.231,0.834 (inactive),-0.258 (inactive),-0.125
COC(=O)[C@@]1(Cc2ccccc2)[C@H]2c3cc(C(=O)N(C)C)n(CCSCCO)c3C[C@H]2CN1C(=O)c1ccccc1,0.197,-0.432 (inactive),0.33 (inactive),0.397 (inactive),0.695 (inactive),0.357,-0.0589,-0.0487,0.796,-0.931,-1.8 (inactive),0.138,1.02 (inactive),0.187 (inactive),0.189 (inactive),0.496 (inactive),-0.199,0.594 (inactive),0.597 (inactive),-0.72
CCCC[C@@H]1C[C@H]1[C@@H](NC(=O)c1ccco1)c1ccc(C(=O)OC)cc1,-0.195,-1.88 (inactive),-0.333 (inactive),0.0075 (inactive),1.58 (inactive),0.564,-0.154,-0.708,-0.319,-1.47,-2.59 (inactive),-0.214,1.59 (inactive),0.501 (inactive),0.394 (inactive),0.323 (inactive),-0.0467,-1.55 (inactive),-1.96 (inactive),1.82
C=CCOC(=O)[C@@H]1[C@H]2C(=O)O[C@H](c3ccccc3)[C@H](c3ccccc3)N2[C@H](c2ccc(OCCOC(=O)[C@@H]3C[C@@H]4C(=O)N[C@@H](Cc5ccccc5)C(=O)N4[C@@H]3c3ccc(O)cc3)cc2)[C@@]12C(=O)Nc1ccc(I)cc12,0.425,-1.28 (inactive),-0.606 (inactive),-0.537 (inactive),-0.526 (inactive),0.122,0.0154,0.521,0.38,2.22,0.299 (inactive),0.546,2.33 (inactive),1.87 (inactive),5.01 (inactive),1.14 (inactive),0.572,0.715 (inactive),0.304 (inactive),0.591
C[C@@H]1ON(c2cccc(C(=O)OC(C)(C)C)c2)[C@H](c2ccc(Br)cc2)[C@H]1C(=O)N1C(=O)OC[C@H]1Cc1ccccc1,0.458,-0.242 (inactive),0.938 (inactive),1.49 (inactive),-0.278 (inactive),0.852,0.134,0.18,0.389,0.937,-0.46 (inactive),0.2,-0.351 (inactive),0.488 (inactive),-0.611 (inactive),0.011 (inactive),0.217,-1.01 (inactive),-0.079 (inactive),-0.0305
Cc1ccc(C(C)CC(O)C2C=CC3C(=O)N(C)C(=O)C3N2NC(=O)OC(C)(C)C)o1 (stereo not given),0.376,0.963 (inactive),0.399 (inactive),0.0569 (inactive),-0.0179 (inactive),1.22,0.4,0.204,1.05,0.245,-0.502 (inactive),0.196,-0.205 (inactive),0.562 (inactive),-0.168 (inactive),0.435 (inactive),-0.497,0.347 (inactive),-0.202 (inactive),-0.701
COCCOC(=O)N1C(=O)[C@@]2(c3cc(C#Cc4ccc(OC)cc4)ccc31)[C@H](C(N)=O)[C@H]1C(=O)O[C@H](c3ccccc3)[C@H](c3ccccc3)N1[C@@H]2c1ccccc1OCCO,0.753,-3.77 (inactive),-0.438 (inactive),-0.168 (inactive),-0.134 (inactive),0.784,0.398,0.666,1.81,1.66,-0.289 (inactive),0.358,4.42 (inactive),2.55 (inactive),-0.499 (inactive),1.59 (inactive),-0.413,2.38 (inactive),1.1 (inactive),1.44
COCCOC(=O)N1C(=O)[C@@]2(c3cc(C#Cc4ccc(OC)cc4)ccc31)[C@H](C(=O)N1CCCCCCC1)[C@H]1C(=O)O[C@H](c3ccccc3)[C@H](c3ccccc3)N1[C@@H]2c1ccc(OCCO)cc1,0.812,-4.68 (inactive),-1.97 (inactive),0.0857 (inactive),-0.66 (inactive),1.67,1.82,1.12,1.06,2.15,2.43 (inactive),2.36,7.28 (inactive),1.09 (inactive),0.478 (inactive),0.442 (inactive),1.93,0.453 (inactive),0.266 (inactive),-0.169
C=CCNC(=O)[C@@H]1[C@H]2C(=O)O[C@H](c3ccccc3)[C@H](c3ccccc3)N2[C@H](c2ccc(OCCO)cc2)[C@@]12C(=O)Nc1ccc(C#Cc3ccc(OC)cc3)cc12,0.233,-4.16 (inactive),-0.486 (inactive),-0.195 (inactive),0.236 (inactive),1.01,0.0125,0.406,0.602,1.64,0.411 (inactive),0.498,3.18 (inactive),1.46 (inactive),0.931 (inactive),0.677 (inactive),0.278,1.04 (inactive),-1.11 (inactive),0.959
COc1ccc(C(O)C2C=CC3C(=O)N(c4ccccc4)C(=O)C3N2Nc2ccccc2F)cc1OCc1ccccc1 (stereo not given),0.353,0.0131 (inactive),-0.547 (inactive),-0.143 (inactive),-0.269 (inactive),1.47,1.14,0.281,0.671,-0.876,-1 (inactive),0.5,9.5 (active),2.5 (inactive),0.361 (inactive),1.17 (inactive),-1.12,-1.18 (inactive),-2.79 (inactive),-1.17
COC(=O)[C@@]1(Cc2ccc(OC)cc2)[C@H]2c3cc(C(=O)N4CCCC4)n(Cc4ccccc4)c3C[C@H]2CN1C(=O)c1ccccc1,2.34,-2.68 (inactive),0.888 (inactive),0.194 (inactive),-0.754 (inactive),2.04,1.76,-0.0218,0.107,-0.442,-1.49 (inactive),2.19,2.81 (inactive),0.496 (inactive),0.748 (inactive),0.69 (inactive),-0.378,-0.0412 (inactive),-0.857 (inactive),-3.04
COC(=O)c1c(CC[C@@H](CO)NC(=O)N[C@@H](C)Cn2cc(C3(O)CCCCC3)nn2)oc(C(C)=O)c1C(=O)OC,0.315,-2.63 (inactive),-1.04 (inactive),1.59 (inactive),0.214 (inactive),0.533,0.225,1.07,0.91,2.06,-0.244 (inactive),-0.0984,5.47 (inactive),-0.319 (inactive),1.01 (inactive),-1.01 (inactive),0.813,-6.12 (inactive),-2.61 (inactive),-2.88
COC(=O)[C@@]1(Cc2ccccc2)[C@H]2c3cc(C(=O)N4CCCC4)n(CC4CC4)c3C[C@H]2CN1C(=O)c1ccccc1,0.918,-3.64 (inactive),0.798 (inactive),0.587 (inactive),0.847 (inactive),0.907,1.06,0.256,0.0577,-0.151,-1.47 (inactive),1.54,1.15 (inactive),0.194 (inactive),1.68 (inactive),0.69 (inactive),0.222,-0.295 (inactive),-2.68 (inactive),-2.49
COc1cc(CO)cc(I)c1O[C@H]1C=C(C(=O)NCCO)C[C@@H](N(CCN2CCOCC2)C(=O)C2CCOC2)[C@@H]1O (stereo not given in full),-0.31,-0.846 (inactive),0.367 (inactive),0.495 (inactive),-1.45 (inactive),-0.512,-0.0195,0.055,0.399,0.309,3.66 (inactive),-0.319,8.79 (active),1.59 (inactive),1.89 (inactive),0.427 (inactive),0.432,-0.568 (inactive),1.29 (inactive),0.233
C#CCN(CC=C(C)C)[C@H](CO)c1ccccc1,-0.0366,-4.16 (inactive),-0.215 (inactive),-0.153 (inactive),0.979 (inactive),0.0089,-0.0719,0.247,1.08,0.0568,0.0373 (inactive),0.213,-0.214 (inactive),-1.3 (inactive),-0.717 (inactive),-2.12 (inactive),1.22,-0.0535 (inactive),-0.102 (inactive),-1.84
